# Measured values from PubChem BioAssay AID588742 (Southern Research Specialized Biocontainment Screening …, 2011).
# Among all 1,800 compounds or so, about 410 (23%) were called active. The rule behind the calls is not given here. The list is a sample of the results. Potency and affinity values are given separately.
# Assay: viability of Vero cells under compound – cytotoxicity control for flavivirus capping enzyme inhibitors (AID 588742)
# Conditions: cytotoxicity counter-screen; series mostly up to 40 µM; viability: at the top concentration
row,SMILES,viability
1,CCOc1cc(/C=C2\C(=O)ON=C2c2ccccc2)ccc1OC,103% (inactive)
2,O=C1C(Cl)=C(N2CCOCC2)C(=O)N1c1ccccc1,94.5% (inactive)
3,Cc1cc(NS(=O)(=O)c2ccc(Nc3nc(-c4sc(N)nc4C)cs3)cc2)no1,95.2% (inactive)
4,CCc1sc(C(C2C(=O)CC(C)(C)CC2=O)C2C(=O)CC(C)(C)CC2=O)cc1[N+](=O)[O-],97% (inactive)
5,Cc1ccc(CNC(=O)CSc2n[nH]c(N)n2)cc1,94.2% (inactive)
6,CCCCC(NC(=O)Cc1c(C)c2cc3c(-c4ccccc4)coc3c(C)c2oc1=O)C(=O)O (stereo unspecified),94.3% (inactive)
7,Oc1ccc(N=Nc2ccccc2-c2nn[nH]n2)c(O)c1,98.7% (inactive)
8,CC(C)OP(=O)(OC(C)C)C1(NS(=O)(=O)c2ccc(Cl)cc2)C=C(Cl)C(=O)C(Cl)=C1,89.6% (inactive)
9,CC1=NN(c2ccc(Br)cc2)C(=O)/C1=C/c1ccc(-c2ccccc2C(=O)O)o1,96.6% (inactive)
10,Cc1ccccc1-c1ncc(CN2CCN(C3CCCCC3)C(CCO)C2)cn1 (stereo unspecified),105% (inactive)
11,CC1(C)Cc2c(C#N)c(N)sc(=S)c2CS1,91.3% (inactive)
12,COc1ccc(N2C(=O)C3CCCN3C2c2cccc(Br)c2)cc1 (stereo unspecified),101% (inactive)
13,O=[N+]([O-])c1ccc(N/N=C/c2ccc(O)c(O)c2O)c(S(=O)(=O)N2CCOCC2)c1,93.6% (inactive)
14,O=C(CCc1ccc(S(=O)(=O)N2CCOCC2)cc1)N/N=C/c1ccc(O)c(O)c1O,102% (inactive)
15,Oc1ccc2ccccc2c1C=NC12CN3CCN(CN(C3)C1)C2,95.7% (inactive)
16,O=C(O)c1ccc(N(c2ccccc2)c2ccccc2)cc1,96% (inactive)
17,CCN(CC)c1ccc(SS(=O)(=O)O)cc1,90.7% (inactive)
18,COc1ccccc1CNC(=O)CN1C(=O)N(C)C2(CCCCC2)C1=O,106% (inactive)
19,O=c1[nH]n2c(=O)c3c([nH]c2c1N=Nc1cccc(Cl)c1)CCCC3,107% (inactive)
20,CC(C)CSC1=NSC2=NC(=O)/C(=C\c3ccccc3)C(=N)N12,90.5% (inactive)
21,Nc1ccc(N2CCOCC2)c2nonc12,92.8% (inactive)
22,Cc1ccccc1SCC(=O)OCC(=O)Nc1ccc(N(C)C)cc1,101% (inactive)

row,SMILES,viability
1,O=C(O)c1ccc(COc2ccccc2C=C2C(=O)c3ccccc3C2=O)cc1,90.2% (inactive)
2,CN(C)c1ccc(NC(=O)CCCc2ccccc2)cc1,100% (inactive)
3,O=C(O)c1cccc(NC2=C(Cl)C(=O)c3ccccc3C2=O)c1,89.2% (inactive)
4,CC(=O)N(C(C)=O)N1C(=O)C2C3c4ccccc4C(c4ccccc43)C2C1=O (stereo unspecified),105% (inactive)
5,O=C(CN1C(=O)/C(=C2\SC(=S)N(CCS(=O)(=O)O)C2=O)c2ccccc21)Nc1cccc(Br)c1,94.1% (inactive)
6,O=C1/C(=C/c2cccc(F)c2)SC(=S)N1NS(=O)(=O)c1ccccc1,99.2% (inactive)
7,CCNc1sc(C(=O)c2cccs2)c(N)c1C#N,95.9% (inactive)
8,CC(C)CN1C(=O)/C(=C/c2ccco2)NC1=S,95.4% (inactive)
9,Cc1cccc(OC(C)C(=O)OCC(=O)Nc2sccc2C(N)=O)c1 (stereo unspecified),101% (inactive)
10,CC(=O)C1CCC2C3CCC4=CC(=O)CCC4(C)C3(Br)C(=O)CC12C (stereo unspecified),90.9% (inactive)
11,COC(=O)CCC(=O)OC1(C)C(=O)C2=CN(Cc3ccccc3)C(c3ccc(OC)cc3)=CC2=C(Br)C1=O (stereo unspecified),102% (inactive)
12,O=c1c([N+](=O)[O-])c(O)c2ccccc2n1Cc1ccccc1,102% (inactive)
13,Nc1nc(N=Nc2ccc(O)cc2)cc(=O)[nH]1,99.2% (inactive)
14,Cc1cc(C(=O)O)ccc1-c1ccc(/C=C2\NC(=O)N(Cc3ccc(F)cc3)C2=O)o1,83.7% (inactive)
15,CCS(=O)(=O)c1nc(S(=O)(=O)c2ccc(Cl)cc2)c(N2CCC(O)CC2)s1,98.7% (inactive)
16,O=C1C2C3CCCC3=C3CCCC3C2C(=O)N1c1cccc(Cl)c1 (stereo unspecified),101% (inactive)
17,O=C(O)c1cccc(Nc2nc3ccccc3nc2NS(=O)(=O)c2cccs2)c1,96.3% (inactive)
18,Cc1ccc(N2NC(=O)/C(=C/c3ccc(-c4ccc(Cl)c(C(=O)O)c4)o3)C2=O)cc1C,95% (inactive)
19,O=C1C(Cl)=C(Oc2ccccc2)C(=O)c2ccccc21,85.8% (inactive)
20,COc1cccc(/C=C2\C(=O)C(=O)c3ccccc32)c1,97.9% (inactive)
21,CC(=O)OCC1=C(C(=O)O)N2C(=O)C(NC(=O)c3ccc(COc4cccc(Cl)c4Cl)o3)C2SC1 (stereo unspecified),111% (inactive)
22,O=C(NCCCN1CCOCC1)c1ccc(NS(=O)(=O)c2ccccc2)cc1,104% (inactive)

row,SMILES,viability
1,O=C(c1c(F)cccc1F)N1CCCC1,101% (inactive)
2,Oc1ccc(/C=N/Nc2ccc(Cl)nn2)c(O)c1O,96% (inactive)
3,C#CCOc1ccc(/C=C2/C(=O)N(c3ccc(S(N)(=O)=O)cc3)N=C2C)cc1OC,97.6% (inactive)
4,O=C(CCN1C(=O)/C(=C\c2ccccc2F)SC1=S)Nc1ccc(C(=O)O)c(O)c1,109% (inactive)
5,COC(=O)c1sc(N2C(=O)C(O)=C(C(=O)c3ccc(C)o3)C2c2ccc([N+](=O)[O-])cc2)nc1C (stereo unspecified),97% (inactive)
6,CC[n+]1c(/C=C2\C=C(C)CC(C)(C)C2)sc2ccccc21,86.9% (inactive)
7,CC1=NN(c2ccccc2)C(=O)/C1=C\c1ccc(Oc2ccc([N+](=O)[O-])cc2[N+](=O)[O-])cc1,94.5% (inactive)
8,O=C(O)c1cccc(N2C(=O)c3cc([N+](=O)[O-])cc4cc([N+](=O)[O-])cc(c34)C2=O)c1,97.3% (inactive)
9,O=C(c1cccc(S(=O)(=O)N2CCOCC2)c1)N(Cc1ccc(F)cc1)Cc1ccco1,88.5% (inactive)
10,Cc1ccc(C2/C(=C(/O)c3ccc(Br)cc3)C(=O)C(=O)N2Cc2ccco2)o1 (stereo unspecified),103% (inactive)
11,CCc1ccc([C@@H]2CC=C(C(=O)O)[C@H](c3ccc(C)cc3)N2S(=O)(=O)c2ccc(C)cc2)cc1,82.7% (inactive)
12,O=C(O)/C=C/C(=O)c1c(-c2ccccc2)[nH]c2ccccc12,94% (inactive)
13,CCc1ccc(NC(=O)C2=CC=CN3CCS(=O)(=O)N=C23)cc1,101% (inactive)
14,Cc1noc(NS(=O)(=O)c2ccc(NC(=O)c3ccccc3NS(=O)(=O)c3ccc(F)c(F)c3)cc2)c1C,100% (inactive)
15,O=C1C(Cl)=C(N2CCOCC2)C(=O)N1c1ccc(Br)cc1,101% (inactive)
16,Cc1ccc(C)c(OCC(=O)NCC2COc3ccccc3O2)c1 (stereo unspecified),89.8% (inactive)
17,COc1nc(OC)nc(N2CCC(C(=O)NC3CC3)CC2)n1,95.8% (inactive)
18,O=C(O)CN1C(=O)/C(=C\c2cc(Br)ccc2OCc2ccc(Cl)cc2)SC1=S,92.4% (inactive)
19,O=C(O)CCN1C(=O)/C(=C\c2cccc(Oc3ccccc3)c2)SC1=S,107% (inactive)
20,COc1cc(/C=C2/S/C(=N/S(=O)(=O)c3ccccc3)NC2=O)c([N+](=O)[O-])cc1OC,101% (inactive)
21,O=C1OC(c2ccccc2)(c2cc(Br)c(O)c(Br)c2)c2ccccc21 (stereo unspecified),111% (inactive)
22,O=C(O)C(Cc1ccccc1)N1C(=O)c2c(Cl)c(Cl)c(Cl)c(Cl)c2C1=O (stereo unspecified),122% (inactive)
